Hit rate of the full screen: of about 390,000 compounds, about 17,000 (4.4%) were called active. A call without a number means that no potency is given here. Inconclusive results (about 8%) are left out. Calls follow the shape of the dose curve; as a rule, active = well fitted inhibition curve with a large enough effect; inconclusive = small, poorly fitted or top-dose-only effect; inactive = no such curve, though single readings can be large or run the other way. The full list was thinned out, with actives kept by preference.
Potency is read from the fitted curve at half-maximal effect.

In this assay the target is Lysine-specific demethylase 4A (Homo sapiens) (UniProt O75164). Description: qHTS Assay for Inhibitors of JMJD2A-Tudor Domain. Also: nearly all actives have a fitted effect of over 50% in size. The following applies: AlphaScreen JMJD2A-Tudor / H3K4me3 peptide binding; series mostly up to 114 µM. (Quantitative high-throughput screening tests each substance at several concentrations.)
Chain of Lysine-specific demethylase 4A (Homo sapiens) (O75164 whole entry, looked up, the tested form may be a part): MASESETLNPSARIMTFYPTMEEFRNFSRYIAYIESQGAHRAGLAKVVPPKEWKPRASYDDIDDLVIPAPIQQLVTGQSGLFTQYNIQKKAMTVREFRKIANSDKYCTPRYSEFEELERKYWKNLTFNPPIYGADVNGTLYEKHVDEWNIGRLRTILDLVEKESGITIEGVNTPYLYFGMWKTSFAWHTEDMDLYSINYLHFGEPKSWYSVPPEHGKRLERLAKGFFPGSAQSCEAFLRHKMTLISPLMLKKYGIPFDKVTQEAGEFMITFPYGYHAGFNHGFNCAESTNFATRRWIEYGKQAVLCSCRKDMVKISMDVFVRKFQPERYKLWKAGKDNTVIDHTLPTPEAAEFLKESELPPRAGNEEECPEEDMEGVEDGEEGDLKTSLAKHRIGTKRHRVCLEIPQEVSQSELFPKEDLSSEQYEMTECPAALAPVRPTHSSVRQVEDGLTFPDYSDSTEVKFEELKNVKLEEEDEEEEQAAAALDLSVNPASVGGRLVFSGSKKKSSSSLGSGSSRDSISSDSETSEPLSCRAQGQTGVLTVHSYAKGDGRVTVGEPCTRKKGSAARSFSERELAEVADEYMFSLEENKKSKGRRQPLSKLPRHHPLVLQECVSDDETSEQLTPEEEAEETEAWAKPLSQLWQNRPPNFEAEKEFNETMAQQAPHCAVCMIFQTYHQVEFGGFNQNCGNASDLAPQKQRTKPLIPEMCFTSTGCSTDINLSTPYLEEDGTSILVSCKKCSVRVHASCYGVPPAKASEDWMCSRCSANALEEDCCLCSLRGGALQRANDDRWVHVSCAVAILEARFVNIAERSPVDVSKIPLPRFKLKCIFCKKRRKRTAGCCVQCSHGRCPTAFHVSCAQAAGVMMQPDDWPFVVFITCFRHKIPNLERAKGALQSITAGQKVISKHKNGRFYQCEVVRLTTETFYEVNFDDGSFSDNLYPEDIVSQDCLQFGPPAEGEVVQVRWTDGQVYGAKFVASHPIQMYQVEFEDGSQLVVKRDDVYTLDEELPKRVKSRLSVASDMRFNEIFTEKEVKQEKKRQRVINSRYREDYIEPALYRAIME
With `COc1ccc(-c2cc(C3CCN(c4ncccc4[N+](=O)[O-])CC3)[nH]n2)cc1`, the Potency was 56.2 µM (active). As for `Cc1cccc(N=Nc2c(O)[nH]c3ccc(F)cc23)c1`, the Potency result was “inactive”. The value for `Cc1ccccc1CS(=O)(=O)CC1Nc2ccc(C(=O)NCc3ccc(Cl)cc3)cc2NC1=O` (centres undefined) was “inactive”; that for `CC(c1ccco1)N(C(=O)Nc1ccccc1)C1CCCCC1` (centres undefined) was “inactive”.

Consider `CCn1c(CNC(=O)C23CC4CC(CC(C4)C2)C3)nnc1SCC(=O)Nc1ccc(OC)cc1`, for which the Potency result is “inactive”. On to `Cc1ccc(N=Nc2c(C)[nH]n(-c3ccccc3)c2=O)cc1`, for which the Potency is 6.31 µM (active). The entry for `CCC(=O)N1CCc2cc(CNC(=O)Nc3ccccc3Cl)ccc21` is “inactive”. With `CCCNC(=O)C1CCN(c2nc3ccc(C)cc3[nH]2)CC1`, the Potency entry was “inactive”. The entry for `CC(=O)c1c(C)n(S(=O)(=O)c2ccc(Cl)cc2)c2ccc(NS(=O)(=O)c3ccc(Cl)cc3)cc12` is “inactive”; for `Cn1c(=O)c2c(ncn2CC(=O)Nc2cccc(C(F)(F)F)c2)n(C)c1=O` it is “inactive”; for `C=CCN(CC=C)CCOc1ccccc1[N+](=O)[O-]` it is 1 µM (active). On to `CCOC(=O)c1c(C)oc2nc(C)nc(Nc3ccc(CC)cc3)c12`, for which the Potency entry was “inactive”. The value for `O=C1c2ccccc2C(=O)N1c1ccc(S(=O)(=O)N2CCOCC2)c2ccccc12` was “inactive”. The value for `Cc1ccc(CSCC2Nc3ccc(C(=O)N4CCN(c5ccc(F)cc5)CC4)cc3NC2=O)cc1` (centres undefined) was 22.4 µM (active); that for `CC1C(C)N(C(=O)CCl)c2ccccc2N1C(=O)CCl` (centres undefined) was 28.2 µM (active); that for `COc1ccc2c(c1)CCc1c(C(=O)Nc3cc(C)ccc3O)noc1-2` was “inactive”. The entry for `CC(C)c1ccc(Cc2nnc(NCCCO)[nH]c2=O)cc1` is “inactive”.

As to `O=C(Cn1ncc(N2CCCC2)c(Br)c1=O)c1ccc(Cl)cc1`, the Potency entry was “inactive”. Regarding `COc1ccccc1N1CCN(c2nc(C)cc(=O)[nH]2)CC1`, the Potency result was “inactive”. `Cc1ccc(C)c(N2CCN(C(=O)Cn3nc(C)c4sc5ccccc5c4c3=O)CC2)c1`: the Potency was 12.6 µM (active). In the case of `Cc1cc(C)c(NC(=O)CN2C(=O)c3cccnc3Oc3ccc(Cl)cc32)c(C)c1`, the Potency result was “inactive”.

For the molecule `CCOCCCNC(=O)c1c(NC(=O)Cc2coc3ccc(C)cc23)sc2c1CCC2`, the Potency entry is “inactive”.

As for `CCn1c2ccccc2c2cc(NC(=O)C/C(C)=N/NC(=O)c3ccccc3N)ccc21`, the Potency result is “inactive”.

Turning to `Cc1ccc(/C=C(\C#N)C(=O)Nc2cc(C)ccc2C)cc1`, the Potency entry was “inactive”. The entry for `O=C(CN1CCN(Cc2ccc(Cl)cc2)C1=O)NCc1ccc(F)cc1` is “inactive”. Turning to `COC(=O)c1ccc(NC(=O)CCc2c(C)nc3c(c(C)nn3-c3ccc(C)cc3)c2C)cc1`, the Potency entry is “inactive”. The entry for `Cc1ccc(N2C(=O)CC(Nc3cccc4ccccc34)C2=O)cc1` (centres undefined) is “inactive”; for `Cc1cccc(N=Nc2c(C)[nH]n(-c3ccccc3)c2=O)c1` it is 11.2 µM (active). The value for `CCOC(=O)c1ccc(NC(=O)CCS(=O)(=O)c2ccc(C)cc2)cc1` was “inactive”; that for `Cc1ccc2nc(NC(=O)c3nc(SCc4ccccc4F)ncc3Cl)sc2c1` was “inactive”. The value for `CCCC(=O)N1CCN(c2nc3c(OC)ccc(C)c3s2)CC1` was “inactive”. Consider `O=C(Nc1ccc(N2CCCC2=O)cc1)c1cncc(Br)c1`, for which the Potency result was “inactive”.

For `Cc1ccc(C)c(Cn2c(=O)n(CCC(=O)NCc3ccc4c(c3)OCO4)c(=O)c3sccc32)c1`, the Potency entry is “inactive”. The entry for `CCOC(=O)c1cccc(NC(=O)c2cc(CN3CCCC3)on2)c1` is “inactive”. The figure for `COc1ccc(C(=O)N2CCCCC2C(=O)Nc2ccc(-n3nc(C)cc3C)cc2)o1` (centres undefined) is 15.8 µM (active); for `COc1ccc(N2CCN(C3=NS(=O)(=O)C(c4cccc(Br)c4)=C3C)CC2)cc1` it is “inactive”. The value for `Oc1c(CN2CCOCC2)ccc(CN2CCOCC2)c1O` was 3.55 µM (active); that for `O=C(NCCc1ccccc1)c1ccc2c(c1)N(Cc1ccc(F)cc1)C(=O)c1ccccc1S2(=O)=O` was “inactive”; that for `CC(C)Cc1nc(N2CCOCC2)c(C#N)c2c1CCC2` was “inactive”. `CCOc1ccccc1OCCCNCc1ccccc1`: the Potency is 5.01 µM (active).

As to `Cc1cccc(C2c3[nH]c4ccccc4c3CCN2C(=O)c2cc(-c3cccn3C)n[nH]2)n1` (centres undefined), the Potency was 56.2 µM (active).

For `CCc1cc(-c2nnc(SCC(=O)NC3CC3)n2C)cs1`, the Potency result was “inactive”. The entry for `O=S(=O)(c1ccc(Cl)cc1)c1nnn2c1nc(NC1CCCC1)c1sccc12` is “inactive”; for `COc1ccc(CCNc2nc(-c3ccc(F)cc3)cc(C(F)(F)F)n2)cc1OC` it is “inactive”. The entry for `O=C(O)c1ccc(Cn2c(SCc3ccc(F)cc3)nc3ccncc32)cc1` is “inactive”; for `CCOc1ccc(-n2c(SCC(N)=O)nnc2-c2ccco2)cc1` it is 20 µM (active). The entry for `CC(C)(C)c1ccc(C(=O)NCC(c2ccc(Cl)cc2)N2CCOCC2)cc1` (centres undefined) is “inactive”; for `CCOC(=O)C1(CCOc2ccccc2)CCN(Cc2cc(OC)cc(OC)c2)CC1` it is “inactive”; for `O=C(Cc1ccc(Cl)cc1)c1ccccc1` it is “inactive”. For the molecule `O=C(CN1CCOCC1)Nc1ccccc1`, the Potency entry is “inactive”. As for `COc1cc(/C=N/NC(=O)c2ccoc2C)ccc1OCCN1CCCCC1`, the Potency entry is “inactive”.

As for `O=C1/C(=C/c2coc3ccc(O)cc3c2=O)SC(=S)N1c1ccccc1`, the Potency result was “inactive”. The value for `CCn1c(C)c(C)c2cc(C(=O)N3CCN(c4cccc(C)c4C)CC3)ccc21` was 31.6 µM (active); that for `CCc1cccc(NC(=O)c2cc(-c3ccccc3)n[nH]2)c1` was “inactive”. The value for `CCc1ccc(N(CC)c2ncnc3nc[nH]c23)cc1` was “inactive”. The value for `CC(=O)N1c2ccc(S(=O)(=O)N3CCCCCC3)cc2CC1C(=O)NCc1ccccc1C` (centres undefined) was “inactive”; that for `S=c1[nH]nc(-c2cc(-c3ccccc3)n[nH]2)n1/N=C/c1c2ccccc2cc2ccccc12` was 39.8 µM (active); that for `COc1cc(OC)c(N(C)C(=O)c2cc3c(=O)oc4ccccc4c3s2)cc1Cl` was “inactive”.

For `CCOC(=O)c1c(C)n(S(=O)(=O)c2ccc(C)cc2C)c2ccc(NS(=O)(=O)c3ccc(C)cc3C)cc12`, the Potency entry was “inactive”. The entry for `CCOc1ccccc1NC(=O)Cn1nnc(C(=O)Nc2ccc(C)c(C)c2)c1N` is “inactive”; for `CCS(=O)(=O)N1CCc2cc(C(=O)N3CCN(c4ccccc4OC)CC3)ccc21` it is “inactive”. The value for `O=C1c2cccc3cccc(c23)C(=O)N1CCCCCc1n[nH]c(=S)o1` was 89.1 µM (active); that for `Cc1cc(NC(=O)[C@H](C)NC(=O)c2ccco2)ccc1Br` was “inactive”; that for `O=c1[nH]c2ccccc2s1` was “inactive”. The value for `O=c1cc(CO)oc(C(Nc2cccc(C(F)(F)F)c2)c2ccccn2)c1O` (centres undefined) was 56.2 µM (active); that for `CSc1nn(Cc2cccc(C)c2)c(N)c1S(=O)(=O)c1ccccc1` was “inactive”; that for `CSc1ccc(CCNC(=O)c2cnn(-c3ccccc3)c2-n2cccc2)cc1` was “inactive”.

For the molecule `Cc1oc(-c2cccc(Cl)c2)[n+]([O-])c1C`, the Potency is 79.4 µM (active). Turning to `CCOc1ccccc1NC(=S)N1CCN(c2cccc(C)c2C)CC1`, the Potency result is “inactive”. Regarding `CCOc1ccc(/C=C2\SC(=S)N(NC(=O)c3ccncc3)C2=O)cc1OC`, the Potency entry is “inactive”. The figure for `CC1CCCCC1NC(=O)CSc1nnc(-c2ccncc2)n1CCCN(C)C` (centres undefined) is 3.55 µM (active); for `COc1cc(Cl)c(C)cc1NC(=O)CCc1nc2cccnc2n1Cc1cccs1` it is “inactive”; for `COc1ccc(NC(=O)CCCc2nnc3n(CCC(C)C)c(=O)c4sccc4n23)c(OC)c1` it is “inactive”. The value for `CC1CCN(C(=O)c2ccc3c(c2)NC(=O)CN3)CC1` was “inactive”; that for `CC(OC(=O)c1ccc(Cl)cc1O)C(=O)NCCC1=CCCCC1` (centres undefined) was “inactive”; that for `COc1cc(/C=N/O)cc(Br)c1OS(=O)(=O)c1ccc(C)cc1` was “inactive”.

Turning to `CC1(C)N=C(SCc2ccccc2Cl)c2ccccc2N1`, the Potency entry was “inactive”. The entry for `COc1ccc(S(=O)(=O)c2c(Nc3cccc(Cl)c3)sc(C(=O)c3ccccc3)c2N)cc1` is “inactive”; for `CCN(c1ncnc2c1cnn2-c1ccc(C)cc1)C1CCCCC1` it is “inactive”. The value for `O=C(COc1ccc(Cl)cc1)Nc1ccc2c(c1)OCO2` was “inactive”; that for `CC1=C(C(N)=O)C(c2ccc3c(c2)OCO3)n2nc(-c3cccc(C)c3)nc2N1` (centres undefined) was “inactive”. `COc1ccc(-c2ccc(=O)n(CC(=O)Nc3ccc(Br)cc3F)n2)cc1`: the Potency result was “inactive”.

On to `CC(C)c1ccc(NS(=O)(=O)c2ccc3[nH]cc(C(=O)NC4CCCC4)c(=O)c3c2)cc1`, for which the Potency entry was “inactive”.

On to `CC(C(=O)O)n1cnc2sc3c(c2c1=O)CCCC3` (centres undefined), for which the Potency result is “inactive”.

As to `CCOC(=O)c1cc2c(=O)n3ccccc3nc2n(CCCOC)c1=NC(=O)C(C)Oc1ccccc1` (centres undefined), the Potency entry was “inactive”. The value for `COc1ccc(/C=C2/C(=O)N(c3ccccc3)N=C2C)c(OC)c1` was 15.8 µM (active); that for `Cc1cccc(Cn2c(CN3CCC(C(=O)NCc4ccccc4Cl)CC3)cc3ccccc32)c1` was “inactive”; that for `COc1ccccc1CNC(=O)C(=O)NCC(c1ccco1)S(=O)(=O)c1ccc(F)cc1` (centres undefined) was “inactive”. The value for `COc1ccccc1NC(=O)CSc1oc(-c2ccco2)nc1S(=O)(=O)c1ccc(Br)cc1` was “inactive”. Regarding `Cc1cc2c(cc1C)C(c1cccc(OC(C)C)c1)CC(=O)N2` (centres undefined), the Potency result was “inactive”. The entry for `Cc1ccc2nc(COc3ccc(NC(=O)COc4ccccc4F)cc3)cc(=O)n2c1` is “inactive”. The value for `Cc1[nH]c2ccccc2c1C(c1ccccc1)c1cccs1` (centres undefined) was “inactive”. The value for `COc1ccc(C(=O)NNC(=O)c2cc(C)[nH]n2)cc1` was “inactive”; that for `O=C1c2ccccc2C2=Nc3ccccc3SC(c3ccccc3F)C12` (centres undefined) was 14.1 µM (active); that for `O=S(=O)(NCC(c1ccco1)N1CCOCC1)c1cc(F)ccc1F` (centres undefined) was “inactive”.

Consider `O=C(NC1CCN(Cc2ccccc2)CC1)c1ccc(Cn2c(=O)c3ccccc3n(Cc3cccc(F)c3)c2=O)cc1`, for which the Potency result was “inactive”.

For `CCn1c(SCC(=O)c2ccc(Cl)s2)nnc1-c1cccs1`, the Potency result is “inactive”.

For the molecule `Cc1nc(Nc2ccc3c(c2)OCCO3)c2nnn(Cc3ccccc3Cl)c2n1`, the Potency result is “inactive”. The entry for `CCS(=O)(=O)N1CCc2cc(C(=O)NCc3ccc(C)cc3)ccc21` is “inactive”.

(Values after PubChem BioAssay AID504339 (National Center for Advancing Translational Sciences (NCATS), 2011).)
